Hits are enriched below; roughly 3.7% of the tested compounds scored in any of these assays.
Rv3671c protease: inhibitors of M. tuberculosis serine protease Rv3671c; inhibition, % at 5.96 µM; actives 0.048% (n = 320,000); AID 2606; in the data active = inhibition above about 38%;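 also: extracellular domain of Rv3671c used as enzyme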
Mtb FBA inh: Mtb fructose-bisphosphate aldolase inhibition. P9WQA3. purified M. tuberculosis FBA, fluorescence read-out. inhibition, % at 1 µM. actives 2.3% (n = 360,000). AID 588726; in the data active = inhibition above about 27%
GDH-TPI counter: counter-screen for M. tuberculosis FBA inhibitors: GDH-TPI coupled enzymes. AID 588335. GDH-TPI coupled enzyme counterscreen, NADH absorbance. inhibition, % at 4.8 µM. actives 1.2% (n = 360,000); in the data active = inhibition above about 30%
FadD28 FP inh: M. tuberculosis FadD28 bisubstrate binding inhibition | FadD28 bisubstrate probe binding, fluorescence polarization | inhibition, % at 12.5 µM | actives 0.22% (n = 360,000) | AID 588549; in the data active = inhibition above about 8.5%, passing the limit was not always enough
Mtb betalactam: beta-lactam sensitization of Mtb H37Rv | M. tuberculosis H37Rv growth with meropenem, percent inhibition | AID 434955 | inhibition, % at 25 µM | actives 0.27% (n = 330,000); call rule not given here;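 also: growth measured after seven days incubation then overnight dye step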
UGM FP inh: Mtb UDP-galactopyranose mutase inhibition | P9WIQ1 | purified UGM, fluorescence polarization probe displacement | inhibition, % at 10 µM | actives 0.06% (n = 320,000); in the data active = inhibition above about 10%, passing the limit was not always enough
Target sequence (P9WIQ1 whole entry, looked up): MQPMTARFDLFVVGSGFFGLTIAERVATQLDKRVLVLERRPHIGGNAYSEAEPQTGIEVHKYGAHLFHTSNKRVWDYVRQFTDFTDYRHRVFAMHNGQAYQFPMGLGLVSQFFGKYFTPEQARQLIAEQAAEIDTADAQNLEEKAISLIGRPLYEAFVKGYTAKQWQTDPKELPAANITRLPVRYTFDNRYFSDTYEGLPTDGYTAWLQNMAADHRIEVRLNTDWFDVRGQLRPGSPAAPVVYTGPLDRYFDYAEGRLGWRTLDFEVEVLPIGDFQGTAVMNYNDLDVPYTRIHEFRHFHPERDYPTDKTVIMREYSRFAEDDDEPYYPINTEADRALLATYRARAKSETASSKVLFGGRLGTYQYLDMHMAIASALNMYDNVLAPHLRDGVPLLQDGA
Hits are given with their value; – = inactive; · = no result given; + = active, no number.

SMILES	Rv3671c protease	Mtb FBA inh	GDH-TPI counter	FadD28 FP inh	Mtb betalactam	UGM FP inh
COCCN1CCn2c(nc3cc(NC(=O)c4cccs4)ccc32)C1	–	–	–	–	–	–
S=c1[nH]nc(-c2cc3ccccc3o2)n1Cc1ccccc1	–	132.1	–	–	–	–
COc1cc(C(C#N)N2CCOCC2)ccc1O (configuration not stated)	–	–	36.8	–	–	–
CN(C)c1ccc(/C=N\Nc2ccccn2)cc1	–	–	76	–	–	–
COc1cc(/C=N/NC(=O)c2ccccc2)ccc1O	–	–	–	–	–	–
Nc1cccc(-c2nc3ccc(N)cc3s2)c1	–	163.9	–	–	–	–
COc1ccc2c(c1)C1=C(CC2)C(c2ccc(C)cc2)NC(=S)N1 (configuration not stated)	–	–	–	–	–	–
Cc1ccc(C)c(C(O)c2ncc(-c3ccccc3)[nH]2)c1 (configuration not stated)	·	–	–	–	·	·
CCOC(=O)CCc1c(C)c2ccc(OCC)c(C)c2oc1=O	–	·	·	·	–	–
CCCC(=O)Nc1ccc(-c2cn3cccnc3n2)cc1	–	+	–	–	–	–
COC(=O)Nc1ccc(S(=O)(=O)N2CCCC(C(=O)NCC3CCCO3)C2)cc1 (configuration not stated)	–	–	–	–	–	–
COc1cccc(NC(=O)Nc2ccc(C(C)(C)C)cc2)c1	·	–	–	19.1	·	·
Cc1ccc(C(O)c2ncc(-c3cccc(C(F)(F)F)c3)[nH]2)cc1F (configuration not stated)	·	–	–	–	·	·
CC(=O)Nc1ccc(Nc2c3c4c(cccc4n(C)c2=O)C(=O)c2ccccc2-3)cc1	–	–	–	–	–	–
CCC(C)n1c(SCC(=O)N(CC)c2c(N)n(Cc3ccccc3)c(=O)[nH]c2=O)nc2ccccc2c1=O (configuration not stated)	·	–	–	–	·	·
N=C1/C(=C/c2ccc(Br)o2)C(=O)N=C2SC(CC(=O)N3CCCC3)=NN12	–	–	–	–	–	–
Cc1cccc(Cn2c(NC3CCCC3)nc3c2c(=O)[nH]c(=O)n3C)c1	·	–	–	–	·	·
O=C(NCc1ccccc1)c1cc2ccc(O)cc2oc1=O	–	+	–	–	–	–
O=C(COC(=O)c1ccc([N+](=O)[O-])cc1)NC12CC3CC(CC(C3)C1)C2	–	–	–	–	–	–
CC(C)CC(=O)Nc1ccc(-c2cn3cccnc3n2)cc1	–	+	–	–	–	–
Cc1cc(C)nc(NS(=O)(=O)c2ccc(N/C=C3\CCCC3=O)cc2)n1	–	–	37	–	–	–
CC1(C)Cc2c(sc(NC(=O)c3ccco3)c2C#N)CO1	–	–	31	–	–	–
CCCC(C(=O)NCCC(C)C)N(Cc1ccccc1Cl)C(=O)c1snc(C(N)=O)c1N (configuration not stated)	–	–	–	–	–	–
Cc1cc(C(=O)COc2ccccc2C(N)=O)c(C)n1C	–	–	–	–	–	–
N#CC1C(=O)NC(=O)C(C#N)C12CCCC(C(F)(F)F)C2 (configuration not stated)	·	–	–	–	·	·
SMILES	Rv3671c protease	Mtb FBA inh	GDH-TPI counter	FadD28 FP inh	Mtb betalactam	UGM FP inh
Cc1cc(OCC(=O)OCC(=O)NCc2cccs2)ccc1Cl	–	–	–	–	–	·
Cc1noc(NS(=O)(=O)c2ccc(NC(=O)c3cnc4n(c3=O)CCS4)cc2)c1C	–	–	34	–	–	–
Cc1cc(C)nc(NS(=O)(=O)c2ccc(N/C=C/C(=O)c3ccc(Cl)c(Cl)c3)cc2)n1	–	–	–	–	–	–
CCn1cc(C(=O)NCC(C)C)c(=O)c2cc(F)c(N3CCN(C(=O)c4ccco4)CC3)cc21	–	–	–	–	–	–
Cc1ccc2nc(-c3ccc(SCC(=O)O)nc3)[nH]c2c1	–	+	53.1	–	–	–
NC(=O)[C@@H]1CCCNc2c(I)cc([N+](=O)[O-])cc2C(=O)N[C@@H](CCC(=O)O)C(=O)N[C@@H](CO)C(=O)N1	–	–	35	–	–	–
O=C(NCCc1ccccc1)c1nc2nc(-c3cccs3)cc(C(F)(F)F)n2n1	–	+	31	–	–	–
COc1cc(NCCCNC(C)C)c2nccc(C)c2c1	·	–	–	–	·	·
CCN(CC)S(=O)(=O)c1ccc(N=Cc2c(C)c(C#N)c(=O)n(C)c2O)cc1	–	–	38	–	–	–
COc1cc(NC(=O)/C=C/c2ccccc2)c(C(=O)O)cc1OC	–	–	44	–	–	–
CCON1C(=O)C2(CCCCC2)C(=O)C12C=CCCC2 (configuration not stated)	·	–	–	–	·	·
